# Laboratory results published in PubChem BioAssay AID602431 (Southern Research Specialized Biocontainment Screening …, 2012).
# Potency and affinity values are given separately. Inconclusive results are not listed. Unmarked numbers belong to inactive results. The rule behind the calls is not given here.
# Test: viability loss in Vero cells – cell-based, purified and synthesized samples, set 8, cytotoxicity control for M. tuberculosis inhibitor project (AID 602431)
# Conditions: series mostly up to 100 µM; viability: at the top concentration
row,SMILES,viability [%]
1,O=C(c1ccc(CNc2c(N3CCCC3)c(=O)c2=O)cc1)N1CCN(c2ccccc2)CC1,97.1
2,O=C(CSc1nc2ccccc2c(=O)[nH]1)NC1CCOCC1,87.4
3,O=C(CSc1nc2c(c(=O)[nH]1)CCCC2)NC1CCCCC1,85.2
4,CC(C)CCNC(=O)CSc1nc2c(c(=O)[nH]1)CCCCC2,93.8
5,CC(C)CCNC(=O)CSc1nc2ccccc2c(=O)[nH]1,88.2
6,O=C(c1ccc(CNc2c(N3CCOCC3)c(=O)c2=O)cc1)N1CCN(c2ccccc2)CC1,99.7
7,COCCNC(=O)CSc1nc2ccccc2c(=O)[nH]1,91.8
8,O=C(c1ccc(CNc2c(N3CCOCC3)c(=O)c2=O)cc1)N1CCC(c2ccccc2)CC1,94.5
9,O=C(NCc1ccc(C(=O)N2CCN(c3ccccc3)CC2)cc1)NC1CCCCC1,99.6
10,O=C(CSc1nc2c(c(=O)[nH]1)CCC2)NC1CCCCC1,95.9
11,COC(=O)C(Cc1ccccc1)NC(=O)CSc1nc2ccccc2c(=O)[nH]1 (configuration not stated),96.1
12,CC(C)CCNC(=O)CSc1nc2c(c(=O)[nH]1)CCCC2,89.3
